In the supplement of paper PMC8728848:
The sample as a whole holds a higher share of the strongest signals than the screen did.

How the values were obtained:
Experiment in all cases: glycan array binding signal (z-score within array); higher = stronger binding
Conditions in all cases: glycan notation: IUPAC condensed, linker removed
[1] = target: Fuc(a1-2)Gal(b1-3)GlcNAc(b1-2)Man(a1-3)[Fuc(a1-2)Gal(b1-3)GlcNAc(b1-2)Man(a1-6)]Man(b1-4)GlcNAc(b1-4)GlcNAc
In short: (§1)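 From the Consortium for Functional Glycomics database, 3228 arrays were curated, keeping only those whose protein sequence was available. Binding is given as a within-array Z-score averaged across arrays sharing a protein sequence and across linkers. Negative Z-scores can be read as non-binding.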

[2] = target: Fuc(a1-2)Gal(b1-4)GlcNAc(b1-3)GalNAc
In short: as §1

[3] = target: Fuc(a1-2)[Gal(a1-3)]Gal(b1-4)Glc
In short: as §1

[4] = target: Fuc(a1-2)[GalNAc(a1-4)]Gal(b1-4)GlcNAc
In short: as §1

[5] = target: Fuc(a1-3)[Gal(b1-4)]GlcNAc(b1-3)Gal(b1-3)[Fuc(a1-4)]GlcNAc
In short: as §1

[6] = target: Fuc(a1-3)[Gal3S(b1-4)]Glc
In short: as §1

[7] = target: Fuc(a1-3)[GalNAc(b1-4)]GlcNAc6S
In short: as §1

[8] = target: Gal(a1-3)GalNAc
In short: as §1

[9] = target: Gal(a1-6)Glc
In short: as §1

[10] = target: Gal(b1-3)GalNAc
In short: as §1

[11] = target: Gal(b1-3)GlcNAc(a1-3)Gal(b1-4)GlcNAc
In short: as §1

[12] = target: Gal(b1-3)GlcNAc(b1-3)Gal(b1-4)GlcNAc(b1-2)Man(a1-3)[Gal(b1-3)GlcNAc(b1-3)Gal(b1-4)GlcNAc(b1-2)Man(a1-6)]Man(b1-4)GlcNAc(b1-4)GlcNAc
In short: as §1

[13] = target: Gal(b1-3)GlcNAc(b1-3)Gal(b1-4)GlcNAc(b1-6)[Gal(b1-3)GlcNAc(b1-3)]Gal(b1-4)Glc
In short: as §1

[14] = target: Gal(b1-3)[Fuc(a1-4)]GlcNAc(b1-3)Gal(b1-4)[Fuc(a1-3)]GlcNAc
In short: as §1

[15] = target: Gal(b1-4)Gal
In short: as §1

[16] = target: Gal(b1-4)GlcNAc(b1-2)Man(a1-3)[Man(a1-6)]Man(b1-4)GlcNAc(b1-4)GlcNAc
In short: as §1

[17] = target: Gal(b1-4)GlcNAc(b1-3)Gal(b1-4)GlcNAc(b1-3)Gal(b1-4)GlcNAc(b1-2)Man(a1-3)[Gal(b1-4)GlcNAc(b1-3)Gal(b1-4)GlcNAc(b1-3)Gal(b1-4)GlcNAc(b1-2)Man(a1-6)]Man(b1-4)GlcNAc(b1-4)GlcNAc
In short: as §1

[18] = target: Gal(b1-4)GlcNAc(b1-3)Gal(b1-4)GlcNAc(b1-3)Gal(b1-4)GlcNAc(b1-3)Gal(b1-4)GlcNAc(b1-3)Gal(b1-4)GlcNAc(b1-2)Man(a1-3)[Gal(b1-4)GlcNAc(b1-3)Gal(b1-4)GlcNAc(b1-3)Gal(b1-4)GlcNAc(b1-3)Gal(b1-4)GlcNAc(b1-3)Gal(b1-4)GlcNAc(b1-2)Man(a1-6)]Man(b1-4)GlcNAc(b1-4)GlcNAc
In short: as §1

[19] = target: Gal(b1-4)GlcNAc(b1-3)Gal(b1-4)GlcNAc(b1-3)Gal(b1-4)GlcNAc(b1-3)Gal(b1-4)GlcNAc(b1-3)Gal(b1-4)GlcNAc(b1-2)Man(a1-3)[Gal(b1-4)GlcNAc(b1-3)Gal(b1-4)GlcNAc(b1-3)Gal(b1-4)GlcNAc(b1-3)Gal(b1-4)GlcNAc(b1-3)Gal(b1-4)GlcNAc(b1-2)Man(a1-6)]Man(b1-4)GlcNAc(b1-4)[Fuc(a1-6)]GlcNAc
In short: as §1

[20] = target: Gal(b1-4)GlcNAc(b1-3)Gal(b1-4)GlcNAc(b1-3)Gal(b1-4)GlcNAc(b1-3)Gal(b1-4)GlcNAc(b1-3)Gal(b1-4)GlcNAc(b1-2)[Gal(b1-4)GlcNAc(b1-3)Gal(b1-4)GlcNAc(b1-3)Gal(b1-4)GlcNAc(b1-3)Gal(b1-4)GlcNAc(b1-3)Gal(b1-4)GlcNAc(b1-6)]Man(a1-6)[Gal(b1-4)GlcNAc(b1-3)Gal(b1-4)GlcNAc(b1-3)Gal(b1-4)GlcNAc(b1-3)Gal(b1-4)GlcNAc(b1-3)Gal(b1-4)GlcNAc(b1-2)Man(a1-3)]Man(b1-4)GlcNAc(b1-4)[Fuc(a1-6)]GlcNAc
In short: as §1

[21] = target: Gal(b1-4)GlcNAc(b1-6)Gal(b1-4)GlcNAc
In short: as §1

[22] = target: Gal3S(b1-4)GlcNAc
In short: as §1

[23] = target: Gal6S(b1-3)GlcNAc
In short: as §1

[24] = target: GalNAc(b1-4)GlcNAc
In short: as §1

[25] = target: GlcNAc(b1-2)[GlcNAc(b1-6)]Man(a1-6)[GlcNAc(b1-4)][GlcNAc(b1-2)Man(a1-3)]Man(b1-4)GlcNAc(b1-4)GlcNAc
In short: as §1

[26] = target: GlcNAc(b1-3)Gal(b1-4)GlcNAc(b1-3)Gal(b1-4)GlcNAc(b1-3)Gal(b1-4)GlcNAc(b1-3)Gal(b1-4)GlcNAc(b1-2)Man(a1-3)[GlcNAc(b1-3)Gal(b1-4)GlcNAc(b1-3)Gal(b1-4)GlcNAc(b1-3)Gal(b1-4)GlcNAc(b1-3)Gal(b1-4)GlcNAc(b1-2)Man(a1-6)]Man(b1-4)GlcNAc(b1-4)[Fuc(a1-6)]GlcNAc
In short: as §1

[27] = target: GlcNAc(b1-4)GlcNAc
In short: as §1

[28] = target: Kdn(a2-3)Gal(b1-4)Glc
In short: as §1

[29] = target: Kdn(a2-3)Gal(b1-4)GlcNAc
In short: as §1

[30] = target: Man(a1-2)Man(a1-3)Man
In short: as §1

[31] = target: Man(a1-2)Man(a1-3)[Man(a1-2)Man(a1-6)]Man(a1-6)[Man(a1-2)Man(a1-2)Man(a1-3)]Man
In short: as §1

[32] = target: Neu5Ac(a2-3)Gal(b1-3)GalNAc(b1-3)Gal(a1-4)Gal(b1-4)Glc
In short: as §1

[33] = target: Neu5Ac(a2-3)Gal(b1-3)GlcNAc(b1-6)GalNAc
In short: as §1

[34] = target: Neu5Ac(a2-3)Gal(b1-3)[Fuc(a1-4)]GlcNAc(b1-3)Gal(b1-3)[Fuc(a1-4)]GlcNAc
In short: as §1

[35] = target: Neu5Ac(a2-3)Gal(b1-4)GlcNAc(b1-2)Man(a1-3)[Neu5Ac(a2-6)Gal(b1-4)GlcNAc(b1-2)Man(a1-6)]Man(b1-4)GlcNAc(b1-4)GlcNAc
In short: as §1

[36] = target: Neu5Ac(a2-3)Gal(b1-4)GlcNAc(b1-2)[Neu5Ac(a2-3)Gal(b1-4)GlcNAc(b1-4)]Man(a1-3)[GlcNAc(b1-4)][Neu5Ac(a2-3)Gal(b1-4)GlcNAc(b1-2)[Neu5Ac(a2-3)Gal(b1-4)GlcNAc(b1-6)]Man(a1-6)]Man(b1-4)GlcNAc(b1-4)GlcNAc
In short: as §1

[37] = target: Neu5Ac(a2-3)Gal(b1-4)GlcNAc(b1-3)Gal(b1-4)GlcNAc(b1-3)[Neu5Ac(a2-3)Gal(b1-4)GlcNAc(b1-3)Gal(b1-4)GlcNAc(b1-6)]GalNAc
In short: as §1

[38] = target: Neu5Ac(a2-3)Gal(b1-4)[Fuc(a1-3)]GlcNAc(b1-2)Man
In short: as §1

[39] = target: Neu5Ac(a2-3)[GalNAc(b1-4)]Gal(b1-4)GlcNAc
In short: as §1

[40] = target: Neu5Ac(a2-6)Gal(b1-4)GlcNAc(b1-3)Gal(b1-4)[Fuc(a1-3)]GlcNAc(b1-3)Gal(b1-4)[Fuc(a1-3)]GlcNAc
In short: as §1

[41] = target: Neu5Ac(a2-8)Neu5Ac(a2-8)Neu5Ac
In short: as §1

[42] = target: Neu5Gc(a2-3)Gal(b1-4)Glc
In short: as §1

[43] = target: Neu5Gc(a2-3)Gal(b1-4)[Fuc(a1-3)]GlcNAc
In short: as §1

[44] = target: Neu5Gc(a2-8)Neu5Gc(a2-6)Gal(b1-4)GlcNAc
In short: as §1

B1: Als3-2 (Candida albicans) (protein)
chain: KTITGVFNSFNSLTWSNAATYNYKGPGTPTWNAVLGWSLDGTSASPGDTFTLNMPCVFKFTTSQTSVDLTAHGVKYATCQFQAGEEFMTFSTLTCTVSNTLTPSIKALGTVTLPLAFNVGGTGSSVDLEDSKCFTAGTNTVTFNDGGKKISINVDFERSNVDPKGYLTD
Question: For B1, which “glycan array binding signal (z-score)” value [1] is on record?
Answer: 7.12

Question: What about the “glycan array binding signal (z-score)” value [2] of the same binder?
Answer: 9.17

Question: What about the “glycan array binding signal (z-score)” value [3] of the same binder?
Answer: -0.338

Question: What about the “glycan array binding signal (z-score)” value [4] of the same binder?
Answer: -0.444

Question: What about the “glycan array binding signal (z-score)” value [5] of the same binder?
Answer: 3.23

Question: And the “glycan array binding signal (z-score)” value [6]?
Answer: -0.64

Question: And the “glycan array binding signal (z-score)” value [7]?
Answer: 0.076

Question: And the “glycan array binding signal (z-score)” value [8]?
Answer: -0.308

Question: What about the “glycan array binding signal (z-score)” value [9] of the same binder?
Answer: -0.625

Question: What about the “glycan array binding signal (z-score)” value [10] of the same binder?
Answer: -0.398

Question: And the “glycan array binding signal (z-score)” value [11]?
Answer: -0.203

Question: What about the “glycan array binding signal (z-score)” value [12] of the same binder?
Answer: 2.3

Question: What about the “glycan array binding signal (z-score)” value [13] of the same binder?
Answer: -0.603

Question: And the “glycan array binding signal (z-score)” value [14]?
Answer: -0.461

Question: And the “glycan array binding signal (z-score)” value [15]?
Answer: -0.552

Question: And the “glycan array binding signal (z-score)” value [16]?
Answer: 0.449

Question: And the “glycan array binding signal (z-score)” value [17]?
Answer: 3.26

Question: What about the “glycan array binding signal (z-score)” value [18] of the same binder?
Answer: 5.24

Question: What about the “glycan array binding signal (z-score)” value [19] of the same binder?
Answer: 3.26

Question: And the “glycan array binding signal (z-score)” value [20]?
Answer: 3.16

Question: And the “glycan array binding signal (z-score)” value [21]?
Answer: 1.11

Question: And the “glycan array binding signal (z-score)” value [22]?
Answer: 0.36

Question: What about the “glycan array binding signal (z-score)” value [23] of the same binder?
Answer: 3.68

Question: What about the “glycan array binding signal (z-score)” value [24] of the same binder?
Answer: 0.934

Question: And the “glycan array binding signal (z-score)” value [25]?
Answer: -0.7

Question: And the “glycan array binding signal (z-score)” value [26]?
Answer: 3.13

Question: What about the “glycan array binding signal (z-score)” value [27] of the same binder?
Answer: 0.531

Question: And the “glycan array binding signal (z-score)” value [28]?
Answer: -0.075

Question: What about the “glycan array binding signal (z-score)” value [29] of the same binder?
Answer: -0.528

Question: What about the “glycan array binding signal (z-score)” value [30] of the same binder?
Answer: -0.511

Question: And the “glycan array binding signal (z-score)” value [31]?
Answer: -0.73

Question: What about the “glycan array binding signal (z-score)” value [32] of the same binder?
Answer: -0.583

Question: What about the “glycan array binding signal (z-score)” value [33] of the same binder?
Answer: 1.45

Question: And the “glycan array binding signal (z-score)” value [34]?
Answer: -0.524

Question: And the “glycan array binding signal (z-score)” value [35]?
Answer: -0.401

Question: And the “glycan array binding signal (z-score)” value [36]?
Answer: 3.2

Question: What about the “glycan array binding signal (z-score)” value [37] of the same binder?
Answer: 6.15

Question: And the “glycan array binding signal (z-score)” value [38]?
Answer: 0.73

Question: What about the “glycan array binding signal (z-score)” value [39] of the same binder?
Answer: -0.449

Question: What about the “glycan array binding signal (z-score)” value [40] of the same binder?
Answer: -0.584

Question: And the “glycan array binding signal (z-score)” value [41]?
Answer: -0.398

Question: And the “glycan array binding signal (z-score)” value [42]?
Answer: 0.047

Question: What about the “glycan array binding signal (z-score)” value [43] of the same binder?
Answer: -0.059

Question: What about the “glycan array binding signal (z-score)” value [44] of the same binder?
Answer: -0.628
